The results in this text go back to PubChem BioAssay (EPA / NIEHS).

Read-out in assay [1]: Protein phosphatase 2A (PPP2R4), PTPA (gene 5524)
The assay can be described thus: LTEA_HepaRG_PPP2R4: Life Technologies and Expression Analysis (LTEA) Assay for Protein phosphatase 2A (PPP2R4) using HepaRG (AID 2283522). The note with it: mRNA level, 48 h; actives raise or lower the signal. The method in brief:
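Cells were plated, cultured 48 h, switched to serum-free induction medium, then dosed for 48 h (8 points, max 100 uM, 0.5% DMSO). RNA was isolated and PPP2R4 expression measured by TaqMan qRT-PCR.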

Read-out in assay [2]: Phosphatase and tensin (PTEN), PTEN (gene 5728)
The assay can be described thus: LTEA_HepaRG_PTEN: Life Technologies and Expression Analysis (LTEA) Assay for Phosphatase and tensin (PTEN) using HepaRG (AID 2283523). As to conditions: mRNA level, 48 h; actives raise or lower the signal. The essentials: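 HepaRG, 48 h exposure, 8-pt half-log series from 100 uM top, 0.5% DMSO vehicle, duplicates. Readout: Fluidigm qRT-PCR of PTEN transcript; housekeeping normalization (ACTB, GAPDH, POLR2A). Gain or loss fitted relative to DMSO baseline.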

Read-out in assay [3]: solute carrier (SLC22A1), SLC22A1 (gene 6580)
Briefly: LTEA_HepaRG_SLC22A1: Life Technologies and Expression Analysis (LTEA) Assay for solute carrier (SLC22A1) using HepaRG (AID 2283524). As to conditions: mRNA level, 48 h; actives raise or lower the signal. The essentials:
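qRT-PCR readout (TaqMan, Fluidigm arrays) of SLC22A1 transcript, normalized to three housekeeping genes; bidirectional curve fit relative to 0.5% DMSO vehicle. Differentiated human HepaRG cells, 48 h chemical exposure, top concentration 100 uM, half-log steps, eight points.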

Read-out in assay [4]: Pyruvate Dehydrogenase Kinase 4 (PDK4), PDK4 (gene 5166)
Briefly: LTEA_HepaRG_PDK4: Life Technologies and Expression Analysis (LTEA) Assay for Pyruvate Dehydrogenase Kinase 4 (PDK4) using HepaRG (AID 2283525). As to conditions: mRNA level, 48 h; actives raise or lower the signal. The method in brief:
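HepaRG (human liver line), 48 h chemical exposure, 8-pt half-log CRC top 100 uM, 0.5% DMSO vehicle, duplicates. Readout: TaqMan qRT-PCR of PDK4 mRNA, housekeeping-normalized; gain/loss fit relative to DMSO baseline.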

Read-out in assay [5]: NAD(P)H dehydrogenase [quinone] 1 (NQO1), NQO1 (gene 1728)
Briefly: LTEA_HepaRG_NQO1: Life Technologies and Expression Analysis (LTEA) Assay for NAD(P)H dehydrogenase [quinone] 1 (NQO1) using HepaRG (AID 2283526). As to conditions: mRNA level, 48 h; actives raise or lower the signal. The essentials:
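Transcript induction or suppression is quantified by qRT-PCR in human HepaRG liver cells dosed for 48 hours. Eight half-log concentrations topping at 100 uM are used, with 0.5% DMSO as vehicle and baseline.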

Read-out in assay [6]: Nuclear factor erythroid 2-related factor 2 (Homo sapiens) (UniProt Q16236)
The assay can be described thus: LTEA_HepaRG_NFE2L2: Life Technologies and Expression Analysis (LTEA) Assay for Nuclear factor erythroid 2-related factor 2 (NFE2L2) Transcription Factor using HepaRG (AID 2283527).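 As to outcome: TaqMan qRT-PCR transcript level normalised to ACTB GAPDH and POLR2A housekeeping genes.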 As to conditions: mRNA level, 48 h; actives raise or lower the signal. The essentials:
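HepaRG, 48 h dosing, 8-pt half-log series from 100 uM in 0.5% DMSO, duplicates. Read-out: NFE2L2 mRNA by qRT-PCR (ACTB/GAPDH/POLR2A normalization). Bidirectional curve fit vs DMSO baseline.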

Read-out in assay [7]: succinate dehydrogenase complex iron sulfur subunit B (SDHB), SDHB (gene 6390)
Briefly: LTEA_HepaRG_SDHB: Life Technologies and Expression Analysis (LTEA) Assay for succinate dehydrogenase complex iron sulfur subunit B (SDHB) using HepaRG (AID 2283528). The note with it: mRNA level, 48 h; actives raise or lower the signal. The essentials:
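A human HepaRG culture in serum-free induction medium received test chemicals for 48 h over an eight-point range capped at 100 uM. SDHB expression change was quantified by qRT-PCR.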

Read-out in assay [8]: Signal transducer and activator of transcription 3 (Homo sapiens) (UniProt P40763)
The assay can be described thus: LTEA_HepaRG_STAT3: Life Technologies and Expression Analysis (LTEA) Assay for Signal transducer and activator of transcription (STAT3) using HepaRG (AID 2283529). The note with it: mRNA level, 48 h; actives raise or lower the signal. The method in brief: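 HepaRG, 48 h exposure, 8-pt half-log series (top 100 uM), 0.5% DMSO vehicle, duplicates. Readout: STAT3 transcript by Fluidigm qRT-PCR, housekeeping-normalized; bidirectional fit vs DMSO baseline.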

Read-out in assay [9]: solute carrier (SLCO1B1), SLCO1B1 (gene 10599)
The assay can be described thus: LTEA_HepaRG_SLCO1B1: Life Technologies and Expression Analysis (LTEA) Assay for solute carrier (SLCO1B1) using HepaRG (AID 2283530). As to conditions: mRNA level, 48 h; actives raise or lower the signal. The method in brief:
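Differentiated human HepaRG cells, plated 48 h, switched to serum-free induction medium and exposed in duplicate for 48 h to 8 half-log concentrations (top 100 uM) in 0.5% DMSO. SLCO1B1 mRNA by TaqMan qRT-PCR, normalized to ACTB/GAPDH/POLR2A.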

Read-out in assay [10]: sulfotransferase 2A1 (SULT2A1), SULT2A1 (gene 6822)
The assay can be described thus: LTEA_HepaRG_SULT2A1: Life Technologies and Expression Analysis (LTEA) Assay for sulfotransferase 2A1 (SULT2A1) using HepaRG (AID 2283531). The note with it: mRNA level, 48 h; actives raise or lower the signal. The essentials: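 Differentiated human HepaRG cells in serum-free induction medium were exposed for 48 h to eight half-log concentrations (top 100 uM, 0.5% DMSO). SULT2A1 mRNA was measured by qRT-PCR, normalized to ACTB, GAPDH and POLR2A, and fitted bidirectionally against DMSO.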

Read-out in assay [11]: Transforming Growth Factor (TGFA), TGFA (gene 7039)
The assay can be described thus: LTEA_HepaRG_TGFA: Life Technologies and Expression Analysis (LTEA) Assay for Transforming Growth Factor (TGFA) using HepaRG (AID 2283532). The note with it: mRNA level, 48 h; actives raise or lower the signal. The essentials: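 qRT-PCR read-out of TGFA transcript, normalized to three housekeeping genes, fitted bidirectionally against 0.5% DMSO baseline. Human HepaRG cultures received chemicals for 48 h at eight half-log concentrations, top 100 uM.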

Read-out in assay [12]: Transforming Growth Factor (TGFB1), TGFB1 (gene 7040)
The assay can be described thus: LTEA_HepaRG_TGFB1: Life Technologies and Expression Analysis (LTEA) Assay for Transforming Growth Factor (TGFB1) Transporter using HepaRG (AID 2283533). As to conditions: mRNA level, 48 h; actives raise or lower the signal. The essentials: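 Differentiated human HepaRG cells in serum-free induction medium were exposed in duplicate for 48 h to eight concentrations (top 100 uM, half-log steps, 0.5% DMSO). TGFB1 mRNA was quantified by qRT-PCR, normalized to ACTB, GAPDH, POLR2A, and fitted bidirectionally against DMSO.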

Read-out in a further assay: TIMP1, TIMP1 (gene 7076)
The assay can be described thus: LTEA_HepaRG_TIMP1: Life Technologies and Expression Analysis (LTEA) Assay for TIMP1 using HepaRG (AID 2283534). As to conditions: mRNA level, 48 h; actives raise or lower the signal. The essentials: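 Differentiated human HepaRG cells in serum-free induction medium were exposed 48 h to chemicals (8 half-log concentrations, top 100 uM, 0.5% DMSO). TIMP1 mRNA was quantified by TaqMan qRT-PCR, normalized to ACTB/GAPDH/POLR2A; bidirectional fit versus DMSO.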

Read-out in assay [13]: Thyroid Hormone Responsive (THRSP), THRSP (gene 7069)
Briefly: LTEA_HepaRG_THRSP: Life Technologies and Expression Analysis (LTEA) Assay for Thyroid Hormone Responsive (THRSP) using HepaRG (AID 2283536). As to conditions: mRNA level, 48 h; actives raise or lower the signal. The essentials:
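qRT-PCR read-out (Fluidigm TaqMan), housekeeping-normalized (ACTB/GAPDH/POLR2A). HepaRG, 48 h chemical exposure, 8-pt half-log series from 100 uM in 0.5% DMSO, duplicates. Bidirectional curve fit vs 0.5% DMSO baseline.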

Read-out in assay [14]: UDP glucuronosyltransferase (UGT1A1), UGT1A1 (gene 54658)
Briefly: LTEA_HepaRG_UGT1A1: Life Technologies and Expression Analysis (LTEA) Assay for UDP glucuronosyltransferase (UGT1A1) using HepaRG (AID 2283538). The note with it: mRNA level, 48 h; actives raise or lower the signal. The method in brief: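 Cells are plated, cultured 48 h, switched to serum-free induction medium, then dosed 48 h at eight concentrations (max 100 uM, 0.5% DMSO). RNA is isolated and UGT1A1 expression measured by qRT-PCR; changes versus DMSO are fitted in both directions.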

Read-out in assay [15]: UDP glucuronosyltransferase (UGT1A6), UGT1A6 (gene 54578)
Briefly: LTEA_HepaRG_UGT1A6: Life Technologies and Expression Analysis (LTEA) Assay for UDP glucuronosyltransferase (UGT1A6) using HepaRG (AID 2283539). As to conditions: mRNA level, 48 h; actives raise or lower the signal. The method in brief: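 Human HepaRG cells were dosed for 48 h in serum-free induction medium with 0.5% DMSO vehicle, eight-point half-log series from 100 uM, in duplicate. UGT1A6 mRNA was measured by qRT-PCR, normalized to ACTB, GAPDH, POLR2A, and fitted bidirectionally against DMSO.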

Read-out in assay [16]: X-box binding protein 1 (XBP1), XBP1 (gene 7494)
The assay can be described thus: LTEA_HepaRG_XBP1: Life Technologies and Expression Analysis (LTEA) Assay for X-box binding protein 1 (XBP1) using HepaRG (AID 2283540). The note with it: mRNA level, 48 h; actives raise or lower the signal. The method in brief:
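Differentiated human HepaRG cells in serum-free induction medium were exposed in duplicate for 48 h to eight half-log concentrations up to 100 uM in 0.5% DMSO. XBP1 mRNA was quantified by qRT-PCR, normalised to ACTB, GAPDH and POLR2A, with bidirectional fitting against DMSO.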

Assay [17] is described as follows: LTEA_HepaRG_LDH_cytotoxicity: Cytotoxicity Assessment in the Life Technologies and Expression Analysis (LTEA) Assay (AID 2283563; active = hit-call score of the fitted dose curve at least 0.9, where 1 is the maximum;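 as to AC50: LDH activity released into spent culture medium as a marker of cell death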). The method in brief:
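Differentiated human HepaRG cells, plated 48 h beforehand, were switched to serum-free induction medium and exposed for 48 h to eight half-log concentrations (top 100 uM) in 0.5% DMSO. LDH was measured in spent medium; activity was fitted relative to DMSO vehicle.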

Read-out in assay [18]: Tumor necrosis factor receptor 1 (TNFRSF1A), TNFRSF1A (gene 7132)
Briefly: LTEA_HepaRG_TNFRSF1A: Life Technologies and Expression Analysis (LTEA) Assay for Tumor necrosis factor receptor 1 (TNFRSF1A) using HepaRG (AID 2283535). As to conditions: mRNA level, 48 h; actives raise or lower the signal. The essentials: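 Differentiated human HepaRG cells were exposed in duplicate for 48 h in serum-free induction medium to eight concentrations (top 100 uM, half-log steps, 0.5% DMSO). TNFRSF1A mRNA was quantified by qRT-PCR, normalized to ACTB, GAPDH and POLR2A, then fitted bidirectionally against DMSO.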

Read-out in assay [19]: Cellular tumor antigen p53 (Homo sapiens) (UniProt P04637)
Briefly: LTEA_HepaRG_TP53: Life Technologies and Expression Analysis (LTEA) Assay for Tumor Protein P53 (TP53) using HepaRG (AID 2283537). As to conditions: mRNA level, 48 h; actives raise or lower the signal. The method in brief: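 Gain or loss of TP53 mRNA signal is scored relative to 0.5% DMSO after 48 h chemical treatment of HepaRG liver cells, tested in duplicate at eight half-log concentrations up to 100 uM.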

Active and inactive are the calls of the source. The calls were made as follows, unless noted: active = hit-call score of the fitted dose curve at least 0.9, where 1 is the maximum; inactive = score below 0.9.

Signal transducer and activator of transcription 3 (Homo sapiens), sequence (P40763 whole entry, looked up): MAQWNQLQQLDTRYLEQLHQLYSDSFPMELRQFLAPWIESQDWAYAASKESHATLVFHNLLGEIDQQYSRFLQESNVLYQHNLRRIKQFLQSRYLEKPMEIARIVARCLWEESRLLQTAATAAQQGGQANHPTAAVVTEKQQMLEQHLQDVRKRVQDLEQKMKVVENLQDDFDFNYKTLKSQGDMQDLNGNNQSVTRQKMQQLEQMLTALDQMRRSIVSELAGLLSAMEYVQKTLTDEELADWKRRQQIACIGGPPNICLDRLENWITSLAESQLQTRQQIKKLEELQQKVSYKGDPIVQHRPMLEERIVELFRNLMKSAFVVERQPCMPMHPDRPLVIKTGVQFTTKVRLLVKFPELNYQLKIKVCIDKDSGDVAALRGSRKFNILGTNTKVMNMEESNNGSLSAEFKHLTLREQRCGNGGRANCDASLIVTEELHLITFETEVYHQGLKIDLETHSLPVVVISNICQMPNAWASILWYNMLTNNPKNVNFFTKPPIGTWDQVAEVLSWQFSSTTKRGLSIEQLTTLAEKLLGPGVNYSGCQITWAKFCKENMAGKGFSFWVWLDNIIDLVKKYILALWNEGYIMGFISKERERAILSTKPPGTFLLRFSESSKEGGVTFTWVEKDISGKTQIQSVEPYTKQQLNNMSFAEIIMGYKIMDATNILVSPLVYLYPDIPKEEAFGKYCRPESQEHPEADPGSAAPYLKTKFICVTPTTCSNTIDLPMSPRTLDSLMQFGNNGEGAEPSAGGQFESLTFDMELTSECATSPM
Nuclear factor erythroid 2-related factor 2 (Homo sapiens), sequence (Q16236 whole entry, looked up): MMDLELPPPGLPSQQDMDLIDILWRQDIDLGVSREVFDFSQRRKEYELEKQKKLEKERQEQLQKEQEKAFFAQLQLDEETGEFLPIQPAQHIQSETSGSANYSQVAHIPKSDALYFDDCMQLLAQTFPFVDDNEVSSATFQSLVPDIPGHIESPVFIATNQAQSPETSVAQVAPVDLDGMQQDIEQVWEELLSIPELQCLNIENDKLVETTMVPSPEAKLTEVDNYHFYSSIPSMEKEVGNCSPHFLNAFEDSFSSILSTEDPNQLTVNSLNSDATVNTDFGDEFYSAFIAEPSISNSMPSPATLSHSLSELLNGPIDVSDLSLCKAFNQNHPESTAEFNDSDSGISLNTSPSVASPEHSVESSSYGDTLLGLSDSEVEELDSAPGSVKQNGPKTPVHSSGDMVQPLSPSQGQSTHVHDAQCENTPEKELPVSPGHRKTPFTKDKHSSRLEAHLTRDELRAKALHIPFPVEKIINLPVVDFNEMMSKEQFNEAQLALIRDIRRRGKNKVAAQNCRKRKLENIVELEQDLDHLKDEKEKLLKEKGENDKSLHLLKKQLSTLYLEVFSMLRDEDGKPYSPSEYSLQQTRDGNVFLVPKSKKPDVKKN
Cellular tumor antigen p53 (Homo sapiens), sequence (P04637 whole entry, looked up): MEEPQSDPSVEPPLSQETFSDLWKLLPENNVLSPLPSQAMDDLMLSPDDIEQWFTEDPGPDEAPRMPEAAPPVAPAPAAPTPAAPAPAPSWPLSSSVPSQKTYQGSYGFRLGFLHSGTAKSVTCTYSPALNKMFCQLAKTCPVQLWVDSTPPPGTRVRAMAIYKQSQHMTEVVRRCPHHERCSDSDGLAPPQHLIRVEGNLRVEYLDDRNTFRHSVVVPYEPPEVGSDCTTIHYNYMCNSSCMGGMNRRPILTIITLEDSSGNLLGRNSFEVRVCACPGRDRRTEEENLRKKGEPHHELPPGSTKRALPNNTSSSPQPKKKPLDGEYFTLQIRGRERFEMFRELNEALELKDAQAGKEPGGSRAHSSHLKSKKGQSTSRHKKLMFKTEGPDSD

With `CC1(C(=O)Nc2ccc(O)c(Cl)c2Cl)CCCCC1`, the result in assay [1], in assay [2], in assay [3], in assay [4], in [5] and in assay [6] was inactive. Further, the molecule was classed as inactive in [7], in assay [8], in assay [9], in assay [10], in assay [11] and in assay [12]. For the same molecule, the outcome with TIMP1, TIMP1 (gene 7076) is “inactive”; in assay [13], “inactive”; in assay [14], “inactive”; in [15], “inactive”; in [16], “inactive”; in [17], “inactive”.

In the case of `CC(C1CC1)C(O)(Cn1cncn1)c1ccc(Cl)cc1` (stereo not given), the molecule was called inactive in assay [1], in [2], in assay [4], in assay [5], in assay [6] and in assay [7]. The outcome in assay [9] is “inactive”; in [10], “inactive”; in assay [11], “inactive”; in assay [12], “inactive”; in the assay with TIMP1, TIMP1 (gene 7076) it was “inactive”; in assay [18], “inactive”. The outcome in assay [14], in assay [15] and in assay [17] was inactive. Besides, the figures for the AC50 in [3], in assay [8] and in assay [13] were 66.9 µM (active), 0.389 µM (active) and 28.1 µM (active), respectively.

On to `CSC1=N[C@@](C)(c2ccccc2)C(=O)N1Nc1ccccc1`, for which the outcome in [1] is “inactive”; in [2], “inactive”; in [5] it was “inactive”; in assay [12] it was “inactive”; with TIMP1, TIMP1 (gene 7076), “inactive”; in [18], “inactive”. Further, in assay [16], the result was inactive. For the same molecule, the concentration at half-maximal activity (AC50) in assay [3] was 34.2 µM (active); in [4], 12.7 µM (active); in [6] it was 68.6 µM (active); in assay [8], 9.92 µM (active); in assay [9], 35.7 µM (active); in assay [10], 34.9 µM (active). The AC50 in [11] was 29.7 µM (active); in [13], 71.4 µM (active); in assay [19], 28.4 µM (active); in [14], 32.1 µM (active); in assay [15], 33.2 µM (active); in assay [17] it was 32.4 µM (active).
